Drawing on PMC7862700, “An all-to-all approach to the identification of sequence-specific readers for epigenetic DNA modifications on cytosine”, this text covers binding signal for 1 sequence.

Common to all, as to test: DAPPL (digital affinity profiling via proximity ligation, sequencing); 10 mM Tris-HCl pH 7.5, 50 mM NaCl, 1 mM DTT, 4% glycerol, room temperature, 30 min; GST-TFs on glutathione beads, 16-mer random dsDNA library, 0.1% formaldehyde crosslink after washing; high values mean tight binding
What all share (settings): protein: recombinant; tags: N-terminal GST; dsDNA, one strand shown

One assay deals with T1, ELK1 (Homo sapiens, UniProt P19419 1-428).
T1 sequence: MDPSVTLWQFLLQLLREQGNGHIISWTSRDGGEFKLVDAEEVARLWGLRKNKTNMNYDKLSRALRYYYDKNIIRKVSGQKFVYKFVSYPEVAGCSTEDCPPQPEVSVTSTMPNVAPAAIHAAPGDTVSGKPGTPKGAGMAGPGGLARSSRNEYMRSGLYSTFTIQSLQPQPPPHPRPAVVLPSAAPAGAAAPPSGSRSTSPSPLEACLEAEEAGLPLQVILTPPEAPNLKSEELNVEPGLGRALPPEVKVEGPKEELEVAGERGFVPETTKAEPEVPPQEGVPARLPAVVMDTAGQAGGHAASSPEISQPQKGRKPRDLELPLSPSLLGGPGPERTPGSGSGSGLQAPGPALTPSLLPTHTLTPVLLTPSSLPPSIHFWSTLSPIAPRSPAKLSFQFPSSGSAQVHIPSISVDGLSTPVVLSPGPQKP
In outline:
(§1)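 Binding signal is each hexamer's read frequency for a factor divided by its frequency in the tag-only sample. The factors were GST-fused human transcription factors from yeast, captured on glutathione beads, DNA-barcoded and pooled with that sample. Pools were incubated with 200 nmole of a random double-stranded 16-mer DNA library in Tris/NaCl/DTT/glycerol buffer at room temperature for 30 min, then washed, crosslinked with 0.1% formaldehyde, proximity-ligated with BsaI/T4 ligase (1 h, 37 °C), PCR-amplified and sequenced on an Illumina NextSeq500.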

A further assay has as its target T2, GABPA (Homo sapiens, UniProt Q06546 1-454).
T2 sequence: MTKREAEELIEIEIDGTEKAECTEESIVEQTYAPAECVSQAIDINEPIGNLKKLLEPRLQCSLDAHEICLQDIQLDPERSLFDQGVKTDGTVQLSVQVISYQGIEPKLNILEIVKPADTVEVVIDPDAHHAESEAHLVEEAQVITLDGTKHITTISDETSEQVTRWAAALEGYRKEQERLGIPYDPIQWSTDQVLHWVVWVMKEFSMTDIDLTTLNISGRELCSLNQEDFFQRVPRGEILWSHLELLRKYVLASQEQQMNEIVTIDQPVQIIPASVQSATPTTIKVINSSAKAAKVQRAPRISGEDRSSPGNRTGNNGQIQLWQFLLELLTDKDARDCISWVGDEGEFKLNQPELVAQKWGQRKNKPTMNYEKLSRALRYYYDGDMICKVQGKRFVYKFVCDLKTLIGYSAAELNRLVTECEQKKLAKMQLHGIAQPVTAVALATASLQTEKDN
The gist of the method:
as §1

In a further assay the target is ELF1 (Homo sapiens, UniProt P32519 1-619). The gist of the method: as §1
A further assay concerns the target T3, EHF (Homo sapiens, UniProt Q9NZC4 1-300).
T3 sequence: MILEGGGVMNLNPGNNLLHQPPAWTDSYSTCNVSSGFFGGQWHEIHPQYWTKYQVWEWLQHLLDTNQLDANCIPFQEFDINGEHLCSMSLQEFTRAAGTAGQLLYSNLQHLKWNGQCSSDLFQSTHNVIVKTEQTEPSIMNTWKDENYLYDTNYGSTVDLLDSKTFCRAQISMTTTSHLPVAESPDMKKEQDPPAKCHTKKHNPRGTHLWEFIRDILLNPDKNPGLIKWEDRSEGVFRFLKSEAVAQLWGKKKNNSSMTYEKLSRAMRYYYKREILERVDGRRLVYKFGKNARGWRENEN
The gist of the method:
as §1

The target of a further assay is SPI1 (Homo sapiens, UniProt P17947 1-270). The gist of the method: as §1
A further assay addresses SPIB (Homo sapiens, UniProt Q01892 1-262). In outline:
as §1

A further assay concerns the target T4, FEV (Homo sapiens, UniProt Q99581 1-238).
T4 sequence: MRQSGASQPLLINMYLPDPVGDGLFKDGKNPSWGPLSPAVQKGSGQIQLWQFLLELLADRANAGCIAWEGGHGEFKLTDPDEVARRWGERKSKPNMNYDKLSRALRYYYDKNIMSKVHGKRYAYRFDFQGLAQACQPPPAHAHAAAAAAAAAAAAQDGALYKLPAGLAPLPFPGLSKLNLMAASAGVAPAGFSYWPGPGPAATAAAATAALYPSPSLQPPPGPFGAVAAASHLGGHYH
The gist of the method:
as §1

The target of a further assay is ETV5 (Homo sapiens, UniProt P41161 1-510). In outline: as §1
In another assay the target is ELF4 (Homo sapiens, UniProt Q99607 1-663). In outline: as §1
The target in another assay is T5, ELK4 (Homo sapiens, UniProt P28324-2 1-405).
T5 sequence: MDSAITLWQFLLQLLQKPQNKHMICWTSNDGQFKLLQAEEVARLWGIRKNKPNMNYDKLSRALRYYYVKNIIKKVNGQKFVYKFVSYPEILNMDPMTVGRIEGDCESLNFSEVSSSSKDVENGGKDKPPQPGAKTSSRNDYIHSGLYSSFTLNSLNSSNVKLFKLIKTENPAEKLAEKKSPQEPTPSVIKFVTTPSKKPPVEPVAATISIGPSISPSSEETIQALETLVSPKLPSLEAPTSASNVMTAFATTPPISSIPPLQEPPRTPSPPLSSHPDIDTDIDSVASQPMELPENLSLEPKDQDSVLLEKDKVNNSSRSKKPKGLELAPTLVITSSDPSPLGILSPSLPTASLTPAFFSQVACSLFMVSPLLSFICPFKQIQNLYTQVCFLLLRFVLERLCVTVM
The gist of the method: as §1

Another assay concerns the target T6, ETV2 (Homo sapiens, UniProt O00321 1-342).
T6 sequence: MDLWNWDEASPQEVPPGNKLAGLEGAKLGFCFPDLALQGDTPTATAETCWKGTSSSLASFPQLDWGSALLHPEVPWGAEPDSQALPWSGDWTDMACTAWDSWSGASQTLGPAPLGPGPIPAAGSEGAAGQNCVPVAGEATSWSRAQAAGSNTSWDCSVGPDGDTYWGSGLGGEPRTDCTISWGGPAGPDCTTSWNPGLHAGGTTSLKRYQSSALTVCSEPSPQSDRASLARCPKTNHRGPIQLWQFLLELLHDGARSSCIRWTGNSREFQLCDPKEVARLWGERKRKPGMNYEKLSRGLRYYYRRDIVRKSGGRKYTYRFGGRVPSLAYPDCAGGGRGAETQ
The gist of the method:
as §1

In the next assay the target is T7, ELF3 (Homo sapiens, UniProt P78545 1-371).
T7 sequence: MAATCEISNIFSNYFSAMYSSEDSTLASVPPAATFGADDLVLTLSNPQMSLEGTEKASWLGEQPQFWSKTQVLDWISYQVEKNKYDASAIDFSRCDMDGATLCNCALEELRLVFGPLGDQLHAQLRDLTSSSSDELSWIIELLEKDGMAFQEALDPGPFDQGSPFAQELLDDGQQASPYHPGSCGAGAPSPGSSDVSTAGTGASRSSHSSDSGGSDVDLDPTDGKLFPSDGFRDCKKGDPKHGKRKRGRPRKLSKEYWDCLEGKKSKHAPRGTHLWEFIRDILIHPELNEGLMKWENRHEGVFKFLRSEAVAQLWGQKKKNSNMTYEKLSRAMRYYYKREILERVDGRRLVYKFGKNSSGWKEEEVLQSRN
In outline: as §1

The next assay deals with ETV1 (Homo sapiens, UniProt P50549 1-477). The gist of the method: as §1
A further assay deals with T8, ERF (Homo sapiens, UniProt P50548 1-548).
T8 sequence: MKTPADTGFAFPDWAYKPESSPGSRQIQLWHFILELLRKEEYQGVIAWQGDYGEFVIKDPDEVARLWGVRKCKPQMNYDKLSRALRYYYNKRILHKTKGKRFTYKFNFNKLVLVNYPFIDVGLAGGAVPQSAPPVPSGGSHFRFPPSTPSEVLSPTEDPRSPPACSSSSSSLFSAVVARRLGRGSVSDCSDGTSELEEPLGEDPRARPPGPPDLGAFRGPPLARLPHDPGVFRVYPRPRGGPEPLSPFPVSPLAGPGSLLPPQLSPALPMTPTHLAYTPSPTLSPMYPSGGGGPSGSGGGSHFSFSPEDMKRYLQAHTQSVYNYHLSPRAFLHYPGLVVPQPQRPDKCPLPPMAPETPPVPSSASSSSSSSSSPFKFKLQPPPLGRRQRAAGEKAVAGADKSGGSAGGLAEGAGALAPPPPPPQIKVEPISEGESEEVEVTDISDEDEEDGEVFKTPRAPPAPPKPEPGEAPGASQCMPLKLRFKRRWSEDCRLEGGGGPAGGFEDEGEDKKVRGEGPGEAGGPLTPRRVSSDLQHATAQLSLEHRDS
The gist of the method:
as §1

A further assay concerns the target T9, ETS2 (Homo sapiens, UniProt P15036 1-469).
T9 sequence: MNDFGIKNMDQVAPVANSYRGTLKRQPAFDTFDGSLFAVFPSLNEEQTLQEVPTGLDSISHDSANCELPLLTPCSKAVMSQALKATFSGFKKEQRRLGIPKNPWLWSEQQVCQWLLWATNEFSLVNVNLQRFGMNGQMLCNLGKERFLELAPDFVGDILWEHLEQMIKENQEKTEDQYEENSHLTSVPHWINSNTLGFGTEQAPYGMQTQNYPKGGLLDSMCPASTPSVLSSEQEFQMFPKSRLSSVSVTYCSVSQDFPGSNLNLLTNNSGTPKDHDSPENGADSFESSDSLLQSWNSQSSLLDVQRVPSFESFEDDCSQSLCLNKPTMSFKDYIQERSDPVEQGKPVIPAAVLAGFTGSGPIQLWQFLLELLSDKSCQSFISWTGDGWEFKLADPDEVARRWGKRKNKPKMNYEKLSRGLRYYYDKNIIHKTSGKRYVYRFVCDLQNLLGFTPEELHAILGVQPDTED
The gist of the method:
as §1

A further assay has as its target T10, ETV3 (Homo sapiens, UniProt P41162-2 1-143).
T10 sequence: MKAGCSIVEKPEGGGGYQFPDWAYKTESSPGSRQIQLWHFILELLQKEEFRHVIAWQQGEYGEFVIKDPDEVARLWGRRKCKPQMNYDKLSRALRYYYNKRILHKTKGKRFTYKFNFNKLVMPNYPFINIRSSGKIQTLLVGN
In outline:
as §1

The target in a further assay is ETV6 (Homo sapiens, UniProt P41212 1-452). In outline: as §1
ETV6, sequence (P41212 whole entry): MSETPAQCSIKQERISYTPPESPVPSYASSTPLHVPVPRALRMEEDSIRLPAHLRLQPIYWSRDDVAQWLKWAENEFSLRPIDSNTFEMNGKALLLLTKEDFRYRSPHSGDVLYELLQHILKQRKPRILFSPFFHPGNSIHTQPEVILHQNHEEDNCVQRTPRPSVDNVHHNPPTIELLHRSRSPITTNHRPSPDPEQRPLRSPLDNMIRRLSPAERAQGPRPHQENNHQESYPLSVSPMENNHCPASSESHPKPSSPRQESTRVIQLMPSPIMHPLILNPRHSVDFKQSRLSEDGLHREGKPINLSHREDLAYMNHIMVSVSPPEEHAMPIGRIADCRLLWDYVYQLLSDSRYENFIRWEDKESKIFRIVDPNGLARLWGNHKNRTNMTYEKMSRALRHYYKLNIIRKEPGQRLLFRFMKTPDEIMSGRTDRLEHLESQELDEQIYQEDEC

SPIB, sequence (Q01892 whole entry): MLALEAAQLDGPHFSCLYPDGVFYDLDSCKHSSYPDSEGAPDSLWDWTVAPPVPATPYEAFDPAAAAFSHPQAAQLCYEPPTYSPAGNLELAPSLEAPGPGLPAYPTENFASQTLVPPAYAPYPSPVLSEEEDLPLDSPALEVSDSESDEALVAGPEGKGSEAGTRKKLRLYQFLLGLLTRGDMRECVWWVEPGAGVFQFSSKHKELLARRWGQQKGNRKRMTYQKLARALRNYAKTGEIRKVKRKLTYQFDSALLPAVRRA
ELF4, sequence (Q99607 whole entry): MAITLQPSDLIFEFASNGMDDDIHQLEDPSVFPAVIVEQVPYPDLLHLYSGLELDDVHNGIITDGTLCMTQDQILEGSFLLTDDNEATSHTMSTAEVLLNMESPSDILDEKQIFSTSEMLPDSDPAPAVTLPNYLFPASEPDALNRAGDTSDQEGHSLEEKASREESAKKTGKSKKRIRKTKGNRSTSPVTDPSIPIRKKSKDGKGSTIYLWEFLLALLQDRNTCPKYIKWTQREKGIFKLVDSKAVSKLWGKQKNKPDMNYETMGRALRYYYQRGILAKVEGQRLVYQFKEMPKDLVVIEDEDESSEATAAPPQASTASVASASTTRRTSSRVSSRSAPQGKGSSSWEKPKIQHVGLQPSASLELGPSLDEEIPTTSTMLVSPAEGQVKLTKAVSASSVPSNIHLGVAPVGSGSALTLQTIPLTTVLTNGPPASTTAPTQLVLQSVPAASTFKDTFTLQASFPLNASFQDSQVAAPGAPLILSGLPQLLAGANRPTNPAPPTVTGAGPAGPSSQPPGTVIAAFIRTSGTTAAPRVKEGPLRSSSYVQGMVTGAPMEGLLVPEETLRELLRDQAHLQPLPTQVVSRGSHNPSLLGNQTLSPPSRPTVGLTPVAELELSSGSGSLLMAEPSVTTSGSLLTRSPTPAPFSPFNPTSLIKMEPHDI
ELF1, sequence (P32519 whole entry): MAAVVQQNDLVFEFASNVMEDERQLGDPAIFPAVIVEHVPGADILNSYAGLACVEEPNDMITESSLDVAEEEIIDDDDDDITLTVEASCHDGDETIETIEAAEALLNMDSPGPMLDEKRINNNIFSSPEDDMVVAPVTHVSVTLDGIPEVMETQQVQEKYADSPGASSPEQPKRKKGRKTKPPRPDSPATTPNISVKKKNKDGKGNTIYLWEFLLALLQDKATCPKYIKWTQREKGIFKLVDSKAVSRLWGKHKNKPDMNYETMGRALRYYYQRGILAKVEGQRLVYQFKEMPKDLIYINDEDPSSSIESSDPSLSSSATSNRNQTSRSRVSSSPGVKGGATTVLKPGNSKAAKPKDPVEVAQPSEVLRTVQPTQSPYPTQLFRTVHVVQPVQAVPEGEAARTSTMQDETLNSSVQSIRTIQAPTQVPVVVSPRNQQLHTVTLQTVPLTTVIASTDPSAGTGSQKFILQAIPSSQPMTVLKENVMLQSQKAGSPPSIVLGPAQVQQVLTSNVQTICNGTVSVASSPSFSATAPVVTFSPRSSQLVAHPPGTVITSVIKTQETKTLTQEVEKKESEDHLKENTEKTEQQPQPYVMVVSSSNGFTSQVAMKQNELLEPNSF
ETV1, sequence (P50549 whole entry): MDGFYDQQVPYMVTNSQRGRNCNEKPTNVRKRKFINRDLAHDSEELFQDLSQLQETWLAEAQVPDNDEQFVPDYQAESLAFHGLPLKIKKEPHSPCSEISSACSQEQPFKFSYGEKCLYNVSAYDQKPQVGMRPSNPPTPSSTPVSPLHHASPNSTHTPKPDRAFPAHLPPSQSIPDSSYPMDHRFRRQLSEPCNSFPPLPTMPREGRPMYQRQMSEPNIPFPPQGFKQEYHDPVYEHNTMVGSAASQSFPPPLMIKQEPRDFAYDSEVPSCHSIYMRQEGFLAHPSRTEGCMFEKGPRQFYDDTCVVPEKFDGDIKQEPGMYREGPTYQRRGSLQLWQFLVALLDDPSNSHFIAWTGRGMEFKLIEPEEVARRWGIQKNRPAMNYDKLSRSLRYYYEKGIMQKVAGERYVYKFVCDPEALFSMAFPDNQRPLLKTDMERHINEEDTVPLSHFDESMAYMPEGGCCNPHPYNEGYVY
ETV5, sequence (P41161 whole entry): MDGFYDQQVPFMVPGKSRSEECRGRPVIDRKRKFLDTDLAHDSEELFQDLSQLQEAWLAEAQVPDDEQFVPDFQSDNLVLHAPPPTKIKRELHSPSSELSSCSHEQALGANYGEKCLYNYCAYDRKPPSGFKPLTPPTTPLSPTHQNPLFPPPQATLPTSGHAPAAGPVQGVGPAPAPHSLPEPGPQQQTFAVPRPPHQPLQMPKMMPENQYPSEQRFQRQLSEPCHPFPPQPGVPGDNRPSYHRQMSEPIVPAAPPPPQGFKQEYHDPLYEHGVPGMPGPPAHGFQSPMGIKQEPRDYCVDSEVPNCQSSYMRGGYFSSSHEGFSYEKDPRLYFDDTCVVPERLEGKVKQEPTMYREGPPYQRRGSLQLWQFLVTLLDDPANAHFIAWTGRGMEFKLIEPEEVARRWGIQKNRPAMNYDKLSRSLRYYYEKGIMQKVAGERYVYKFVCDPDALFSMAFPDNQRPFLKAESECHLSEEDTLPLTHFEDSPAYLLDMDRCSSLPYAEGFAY

Regarding AGCAAA, the binding signal is 1.04 fold enrichment (6-mer frequency, TF over GST control) with ELK1; 1.06 fold enrichment (6-mer frequency, TF over GST control) in the assay with GABPA; 1.07 fold enrichment (6-mer frequency, TF over GST control) with ELF1; 1.03 fold enrichment (6-mer frequency, TF over GST control) with EHF; 1.04 fold enrichment (6-mer frequency, TF over GST control) with SPI1; 1.04 fold enrichment (6-mer frequency, TF over GST control) with SPIB. Moreover, the binding signal with FEV was 1.02 fold enrichment (6-mer frequency, TF over GST control); with ETV5 it was 1.07 fold enrichment (6-mer frequency, TF over GST control); with ELF4 it was 1.05 fold enrichment (6-mer frequency, TF over GST control); in the assay with ELK4, 1.05 fold enrichment (6-mer frequency, TF over GST control); with ETV2, 1.17 fold enrichment (6-mer frequency, TF over GST control); with ELF3 it was 1.21 fold enrichment (6-mer frequency, TF over GST control). In addition, the binding signal with ETV1 is 1.09 fold enrichment (6-mer frequency, TF over GST control); with ERF, 1.05 fold enrichment (6-mer frequency, TF over GST control); with ETS2 it was 1.02 fold enrichment (6-mer frequency, TF over GST control); with ETV3, 1.06 fold enrichment (6-mer frequency, TF over GST control); in the assay with ETV6, 1.05 fold enrichment (6-mer frequency, TF over GST control).
